High-throughput results deposited in PubChem by National Center for Advancing Translational Sciences (NCATS).
PLK1 PBD block = inhibitors of human PLK1 polo-box domain binding; P53350; AID 720504; Potency, µM, for the others: max response, negative = inhibition, usual class: inhibitors; Plk1 PBD binding of FITC phosphopeptide, fluorescence polarization; 360,000 compounds, 2.8% hits; also: potency is read from the fitted curve at half-maximal effect; series mostly up to about 57 µM; nearly all actives have a fitted effect of over 65% in size
KAT2A inh = blocks human GCN5L2 histone acetyltransferase. GCN5L2 HAT assay, ThioGlo1 CoA-SH fluorescence. Potency, µM (series often up to 58.9 µM), without a hit: at the top dose activity change, negative = inhibition, actives largely listed as inhibitors. 390,000 compounds, 0.21% hits; also: potency is read from the fitted curve at half-maximal effect
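Fluorescence readout, Ex340nm/Em540nm: ThioGlo1 (50uM final) reacts with free CoA thiol released as 20nM GCN5L2 acetylates H3(1-25) peptide (75uM) using acetyl-CoA (70uM). Compound and enzyme sat 15 min beforehand; 20 min room-temperature reaction.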
VDR inh = blocks the human vitamin D receptor; P11473; VDR-SRC2-3 peptide fluorescence polarization, 2 h; Potency, µM, inactives show max response, negative = inhibition, actives largely listed as inhibitors; 400,000 compounds, 0.93% hits; AID 504847; also: potency is read from the fitted curve at half-maximal effect
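Reagent solutions, kept cold and dark, are dispensed first; compounds are then pinned in at 23 nl, plates briefly spun, and incubated 2 h at ambient temperature. Inhibition of VDR–SRC2-3 peptide binding is read by fluorescence polarization.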
PI4K2A block = blocks human PI4K2A kinase activity. purified PI4K2A, ADP-Glo luminescence, 1 h; stronger effect = lower value. activity change, negative = inhibition, % at 76.9 µM. 420,000 compounds, 0.13% hits. AID 1346378; in the data active = activity change below about -50%; inconclusive = mostly about -30% to -49%;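 also: -100% = wells without enzyme as full effect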
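ADP-Glo luminescence measured ADP generated by PI4K2A enzyme (4 ug/mL before mixing) with 1.2 mM PI substrate (pre-mix) and 300 microM ATP (pre-mix). Tris pH7.5 buffer with MgCl2, Triton X-100; 1 h reaction at ambient temperature.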
GLS inh = blocks human kidney-isoform glutaminase activity; O94925; 410,000 compounds, 0.21% hits; GLS enzymatic activity, qHTS titration; AID 624170; Potency, µM (top dose mostly 45.5 µM), inactives show top-dose activity change, negative = inhibition, usual class: inhibitors; also: potency is read from the fitted curve at half-maximal effect
Target sequence (O94925 whole entry, looked up, canonical isoform): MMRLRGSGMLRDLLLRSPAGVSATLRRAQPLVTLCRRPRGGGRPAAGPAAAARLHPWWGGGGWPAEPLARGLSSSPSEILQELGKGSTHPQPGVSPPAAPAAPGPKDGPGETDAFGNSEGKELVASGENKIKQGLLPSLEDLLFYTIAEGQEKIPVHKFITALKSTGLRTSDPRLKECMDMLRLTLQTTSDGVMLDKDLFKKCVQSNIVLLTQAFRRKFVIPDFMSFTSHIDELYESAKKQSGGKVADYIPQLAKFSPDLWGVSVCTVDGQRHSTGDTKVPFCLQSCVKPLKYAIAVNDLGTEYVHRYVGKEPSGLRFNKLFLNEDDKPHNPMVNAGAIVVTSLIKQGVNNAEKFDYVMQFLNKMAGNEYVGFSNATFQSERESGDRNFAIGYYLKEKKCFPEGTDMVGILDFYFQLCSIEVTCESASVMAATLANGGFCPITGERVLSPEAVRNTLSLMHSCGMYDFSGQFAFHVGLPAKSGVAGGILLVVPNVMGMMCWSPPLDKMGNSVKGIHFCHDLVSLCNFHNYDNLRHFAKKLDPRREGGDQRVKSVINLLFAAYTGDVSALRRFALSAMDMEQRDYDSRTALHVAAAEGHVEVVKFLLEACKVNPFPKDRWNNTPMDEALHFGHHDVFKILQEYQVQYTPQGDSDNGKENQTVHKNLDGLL
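hKGA in 45 mM KH2PO4 (pH 8.2), 0.02% Tween-20 with compound, then 1mM L-Glutamine (stock as added) plus glutamate oxidase/HRP/Amplex red coupling mix. Fluorescence read initially and after 30 min at RT; signal change reflects glutamate formation.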
Numbers without * were called inactive; ? = inconclusive; nt = not tested or not shown. The list is not random: actives were taken first. Their share in the collection is about 3.1%. Unless noted, calls follow the shape of the dose curve; as a rule, active = well fitted curve in the direction sought with a large enough effect; inconclusive = small, poorly fitted or top-dose-only effect, or another doubt; inactive = no such curve, though single readings can be large; an effect the other way counts as inactive or inconclusive. Unless noted, % is scaled to controls: 0 for no effect and ±100 for the full control effect.

SMILES	PLK1 PBD block	KAT2A inh	VDR inh	PI4K2A block	GLS inh
N#Cc1c(SCC(=O)Nc2cccc(C(F)(F)F)c2)sc2c(O)cc(=O)[nH]c12	13µM*	-19%	?	9	-22%
Cn1c(=O)[nH]c(=O)c2c1nc(N/N=C/C(Br)=C/c1ccccc1)n2CCO	?	2%	-18%	3	2%
CC(=O)N1c2ccc(S(=O)(=O)NCCC(=O)N3CCCC(C)C3)cc2CC1C (centres undefined)	24µM*	-7%	?	-5	2%
O=C(O)c1c(O)c(-c2ccccc2)nc2ccccc12	nt	nt	nt	0	nt
COc1ccc(C(=O)c2[nH]c(N)c(C(=O)c3ccccc3)c2-c2ccc(OC)c(OC)c2)cc1	nt	nt	nt	5	nt
COC(=O)[C@]12C[C@H](CC(=O)NCC3CCCCC3)C(=O)N(Cc3cccc4ccccc34)C1=C[C@H](C1CCCC1)O[C@@H]2C	nt	nt	nt	-2	nt
O=C(Nc1ccc(Cl)c(Cl)c1)Nc1cc(S(=O)(=O)N2CCOCC2)ccc1N1CCCC1	17µM*	-10%	-11%	6	11%
Cc1ccc([N+](=O)[O-])cc1S(=O)(=O)N1CCn2cccc2C1c1ccccc1F (centres undefined)	nt	1%	-1%	0	5%
CCC(=O)OC1(C)C(=O)C=C2C=C(c3ccsc3)OC=C2C1=O (centres undefined)	27µM*	-17%	?	-20	1%
CC(=O)OC1CC[C@]2(C)C(CC(OC(C)=O)[C@@]3(C)C4=CC(=O)OC(c5ccoc5)[C@]4(C)CCC23)C1(C)C (some centres undefined)	nt	-20%	25µM*	nt	nt
CCC/C(O)=C1\C(=O)CC(C)(C)CC1=NCCO	-1%	-3%	-8%	-13	-1%
COc1cc(-c2nc3ccccc3s2)ccc1O	-10%	0%	17%	-1	9%
CC1(C)Cc2[nH]c(=S)c(C#N)cc2CO1	17µM*	?	?	-3	-2%
CC(C)Cc1ccc(C(C)C(=O)OCc2ccccn2)cc1 (centres undefined)	nt	nt	nt	1	nt
COc1cccc(OCC(=O)Nc2nnc3n2CCS3)c1	nt	1%	4%	-12	-12%
CCn1c(SCC(=O)NC(=O)NC(C)(C)C)nc2ccccc21	9.5µM*	-6%	?	2	-25%
CCCCCCc1cc2cc(S(=O)(=O)c3ccc(Cl)cc3)c(=O)oc2cc1O	-14%	-12%	11%	-9	-1%
Cc1cc(NS(=O)(=O)c2ccc(NC(=O)COc3ccc(Br)cc3)cc2)nc(C)n1	2.7µM*	-21%	?	-2	?
COCCNC(=S)NNc1ccc(Cl)c(C(=O)O)c1	27µM*	0%	-15%	-4	-4%
COc1ccc(OC)c(NC(=O)CSc2nnc(C3CCCCC3)n2-c2ccccc2)c1	27µM*	-10%	-14%	-11	-2%
COC(=O)c1ccc(-c2noc(CN3CCCCC3c3nccn3C)n2)cc1 (centres undefined)	-11%	-5%	8%	-1	6%
CCN(CC)S(=O)(=O)c1ccc2oc(C(=O)O)c(C)c2c1	-6%	-3%	5%	1	20%
Cc1ccc(-n2ccnc2SCC(=O)N(CC(C)C)C2CCS(=O)(=O)C2)c(C)c1 (centres undefined)	11µM*	-3%	?	-6	?
CCOC(=O)c1sc(NCc2ccco2)c(-c2nc3ccccc3s2)c1N	-11%	55%	0%	-2	-15%
O=C(N/N=C/c1cnc(N2CCCCC2)s1)c1ccc(Cl)cc1	30µM*	0%	-6%	-2	17%
CCc1ccc(C2=CC(c3cccc(C)c3)n3c(nc4ccccc43)N2)cc1 (centres undefined)	nt	-4%	-1%	-9	-23%
CC1(C)CC(NNCCC#N)=CC(=[N+]2CCCC2)C1	24µM*	-12%	0%	-5	-3%
Nc1ncnc2c1ncn2C1CCC(CO)C(O)C1 (centres undefined)	-2%	-6%	7%	-54*	2%
CC(C)(C)[C@H]1CCC(=O)N([C@H](CSc2ccccc2)Cc2ccccc2)CC1	-19%	2%	-21%	-1	?
